# Data as given in article PMC7862700, “An all-to-all approach to the identification of sequence-specific readers for epigenetic DNA modifications on cytosine”.
# Tests used:
# Assay in all cases: DAPPL (digital affinity profiling via proximity ligation, sequencing); 10 mM Tris-HCl pH 7.5, 50 mM NaCl, 1 mM DTT, 4% glycerol, room temperature, 30 min; GST-TFs on glutathione beads, 16-mer random dsDNA library, 0.1% formaldehyde crosslink after washing; high values mean tight binding
# FEV = molecular target: T1, FEV (Homo sapiens, UniProt Q99581 1-238); details: protein: recombinant; tags: N-terminal GST; dsDNA, one strand shown
# T1 sequence: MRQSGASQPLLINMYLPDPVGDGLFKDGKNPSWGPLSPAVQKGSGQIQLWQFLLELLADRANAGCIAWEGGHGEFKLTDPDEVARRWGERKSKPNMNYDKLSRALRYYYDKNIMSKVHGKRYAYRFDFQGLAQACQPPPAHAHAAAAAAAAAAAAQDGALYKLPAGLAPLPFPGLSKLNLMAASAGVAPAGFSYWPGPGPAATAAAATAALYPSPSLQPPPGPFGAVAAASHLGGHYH
# In short: (§1)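 Human transcription factors were made in yeast as GST fusions, captured on glutathione beads and barcoded with DNA. With a tag-only sample included, the pool was incubated with 200 nmole of a random double-stranded 16-mer DNA library in Tris/NaCl/DTT/glycerol buffer at room temperature for 30 min, then crosslinked with 0.1% formaldehyde after washing, ligated by proximity, amplified and sequenced. For binding signal, each hexamer's read frequency for a factor is divided by its frequency for the tag-only sample.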
# ETV5 = ETV5 (Homo sapiens, UniProt P41161 1-510); details: protein: recombinant; tags: N-terminal GST; dsDNA, one strand shown
# In short: as §1
# HSF1 = HSF1 (Homo sapiens, UniProt Q00613 1-529); details: protein: recombinant; tags: N-terminal GST; chain copies: 3; dsDNA, one strand shown
# In short: as §1
# SPIC = molecular target: T2, SPIC (Homo sapiens, UniProt Q8N5J4 1-248); details: protein: recombinant; tags: N-terminal GST; dsDNA, one strand shown
# T2 sequence: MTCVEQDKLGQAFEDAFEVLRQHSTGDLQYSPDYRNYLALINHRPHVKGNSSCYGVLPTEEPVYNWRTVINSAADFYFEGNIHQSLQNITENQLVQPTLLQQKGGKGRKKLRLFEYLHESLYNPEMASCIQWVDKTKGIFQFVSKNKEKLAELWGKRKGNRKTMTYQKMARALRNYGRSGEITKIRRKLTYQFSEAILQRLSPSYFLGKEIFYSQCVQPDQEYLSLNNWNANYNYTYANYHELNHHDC
# In short: as §1
# ELF4 = ELF4 (Homo sapiens, UniProt Q99607 1-663); details: protein: recombinant; tags: N-terminal GST; dsDNA, one strand shown
# In short: as §1
# ELK4 = molecular target: T3, ELK4 (Homo sapiens, UniProt P28324-2 1-405); details: protein: recombinant; tags: N-terminal GST; dsDNA, one strand shown
# T3 sequence: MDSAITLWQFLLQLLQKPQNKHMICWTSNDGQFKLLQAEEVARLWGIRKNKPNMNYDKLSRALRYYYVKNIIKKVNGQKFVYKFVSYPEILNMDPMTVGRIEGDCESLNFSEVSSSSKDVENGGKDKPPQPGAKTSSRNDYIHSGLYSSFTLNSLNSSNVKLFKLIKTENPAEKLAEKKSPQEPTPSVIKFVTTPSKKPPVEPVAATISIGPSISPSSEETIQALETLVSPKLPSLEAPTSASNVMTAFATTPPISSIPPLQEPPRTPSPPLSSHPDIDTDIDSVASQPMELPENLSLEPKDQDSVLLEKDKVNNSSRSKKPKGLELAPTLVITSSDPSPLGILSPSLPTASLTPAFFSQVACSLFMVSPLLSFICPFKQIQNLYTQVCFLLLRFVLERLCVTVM
# In short: as §1
# ETV2 = molecular target: T4, ETV2 (Homo sapiens, UniProt O00321 1-342); details: protein: recombinant; tags: N-terminal GST; dsDNA, one strand shown
# T4 sequence: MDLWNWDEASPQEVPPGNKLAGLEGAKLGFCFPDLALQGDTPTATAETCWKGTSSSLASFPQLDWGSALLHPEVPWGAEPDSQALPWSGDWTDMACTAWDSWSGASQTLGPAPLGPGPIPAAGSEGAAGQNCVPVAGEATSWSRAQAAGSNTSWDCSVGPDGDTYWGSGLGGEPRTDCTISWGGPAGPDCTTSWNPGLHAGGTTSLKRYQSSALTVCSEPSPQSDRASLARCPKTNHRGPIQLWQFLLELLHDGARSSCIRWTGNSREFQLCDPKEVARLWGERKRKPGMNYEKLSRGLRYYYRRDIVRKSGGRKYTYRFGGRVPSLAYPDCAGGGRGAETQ
# In short: as §1
# ELF3 = molecular target: T5, ELF3 (Homo sapiens, UniProt P78545 1-371); details: protein: recombinant; tags: N-terminal GST; dsDNA, one strand shown
# T5 sequence: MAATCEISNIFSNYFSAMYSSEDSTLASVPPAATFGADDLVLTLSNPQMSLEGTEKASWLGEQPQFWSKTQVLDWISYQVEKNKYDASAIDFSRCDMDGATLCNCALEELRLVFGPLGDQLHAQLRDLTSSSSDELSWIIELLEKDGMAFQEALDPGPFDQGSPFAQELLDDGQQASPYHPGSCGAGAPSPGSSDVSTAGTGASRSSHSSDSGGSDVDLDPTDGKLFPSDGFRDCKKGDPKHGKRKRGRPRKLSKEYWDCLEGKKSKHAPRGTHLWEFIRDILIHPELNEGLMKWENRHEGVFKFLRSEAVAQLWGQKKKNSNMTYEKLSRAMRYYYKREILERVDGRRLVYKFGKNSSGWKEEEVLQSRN
# In short: as §1
# CRX = CRX (Homo sapiens, UniProt O43186 1-299); details: protein: recombinant; tags: N-terminal GST; dsDNA, one strand shown
# In short: as §1
# ETV1 = ETV1 (Homo sapiens, UniProt P50549 1-477); details: protein: recombinant; tags: N-terminal GST; dsDNA, one strand shown
# In short: as §1
# ERF = molecular target: T6, ERF (Homo sapiens, UniProt P50548 1-548); details: protein: recombinant; tags: N-terminal GST; dsDNA, one strand shown
# T6 sequence: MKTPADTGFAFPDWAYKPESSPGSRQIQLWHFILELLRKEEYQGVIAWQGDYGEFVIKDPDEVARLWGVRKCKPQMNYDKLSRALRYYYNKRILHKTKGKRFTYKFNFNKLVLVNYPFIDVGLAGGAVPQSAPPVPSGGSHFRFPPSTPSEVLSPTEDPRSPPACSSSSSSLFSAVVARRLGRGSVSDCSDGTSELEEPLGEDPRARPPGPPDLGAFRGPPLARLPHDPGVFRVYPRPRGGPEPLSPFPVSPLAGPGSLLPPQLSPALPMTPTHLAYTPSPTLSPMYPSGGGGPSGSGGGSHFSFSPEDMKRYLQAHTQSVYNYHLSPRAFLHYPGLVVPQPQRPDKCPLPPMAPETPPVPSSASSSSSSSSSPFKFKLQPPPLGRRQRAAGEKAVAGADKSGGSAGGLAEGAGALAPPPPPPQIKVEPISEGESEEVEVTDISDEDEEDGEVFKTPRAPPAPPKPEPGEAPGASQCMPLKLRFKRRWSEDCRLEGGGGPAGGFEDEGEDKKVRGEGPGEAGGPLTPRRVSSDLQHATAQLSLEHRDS
# In short: as §1
# ETV3L = molecular target: T7, ETV3L (Homo sapiens, UniProt Q6ZN32 1-361); details: protein: recombinant; tags: N-terminal GST; dsDNA, one strand shown
# T7 sequence: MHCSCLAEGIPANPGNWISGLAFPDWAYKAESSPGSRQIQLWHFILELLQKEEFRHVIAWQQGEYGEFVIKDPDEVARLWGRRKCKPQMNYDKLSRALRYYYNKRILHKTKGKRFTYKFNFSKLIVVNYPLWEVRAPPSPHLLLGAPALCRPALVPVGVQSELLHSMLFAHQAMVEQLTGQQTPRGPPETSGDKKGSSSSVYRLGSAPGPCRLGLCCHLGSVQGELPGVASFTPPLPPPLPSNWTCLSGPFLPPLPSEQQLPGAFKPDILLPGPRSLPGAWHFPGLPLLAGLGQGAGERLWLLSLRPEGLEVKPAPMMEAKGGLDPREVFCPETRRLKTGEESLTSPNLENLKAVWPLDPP
# In short: as §1
# ETS2 = molecular target: T8, ETS2 (Homo sapiens, UniProt P15036 1-469); details: protein: recombinant; tags: N-terminal GST; dsDNA, one strand shown
# T8 sequence: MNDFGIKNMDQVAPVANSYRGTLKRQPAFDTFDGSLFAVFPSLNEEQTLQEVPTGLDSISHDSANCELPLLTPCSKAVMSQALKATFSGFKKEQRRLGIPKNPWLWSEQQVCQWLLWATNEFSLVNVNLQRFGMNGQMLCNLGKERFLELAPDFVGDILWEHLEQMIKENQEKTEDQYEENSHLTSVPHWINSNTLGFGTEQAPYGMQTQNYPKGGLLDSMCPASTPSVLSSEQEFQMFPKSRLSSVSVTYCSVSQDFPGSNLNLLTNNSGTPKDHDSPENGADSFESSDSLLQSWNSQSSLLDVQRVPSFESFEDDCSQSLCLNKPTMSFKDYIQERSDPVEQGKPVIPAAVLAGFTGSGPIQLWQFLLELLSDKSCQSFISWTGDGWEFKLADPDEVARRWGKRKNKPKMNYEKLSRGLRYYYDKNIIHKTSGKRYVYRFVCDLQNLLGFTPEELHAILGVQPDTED
# In short: as §1
# SPDEF = molecular target: T9, SPDEF (Homo sapiens, UniProt O95238 1-335); details: protein: recombinant; tags: N-terminal GST; dsDNA, one strand shown
# T9 sequence: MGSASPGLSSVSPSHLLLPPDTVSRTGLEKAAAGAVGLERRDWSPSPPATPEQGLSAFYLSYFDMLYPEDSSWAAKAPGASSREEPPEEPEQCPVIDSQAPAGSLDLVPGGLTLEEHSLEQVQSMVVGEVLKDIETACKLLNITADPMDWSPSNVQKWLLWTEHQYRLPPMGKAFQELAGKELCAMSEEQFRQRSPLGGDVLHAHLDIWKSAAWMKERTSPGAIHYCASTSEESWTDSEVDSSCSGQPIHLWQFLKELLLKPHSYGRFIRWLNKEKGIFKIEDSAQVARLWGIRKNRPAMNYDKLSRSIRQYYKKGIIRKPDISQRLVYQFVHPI
# In short: as §1
# ETV7 = molecular target: T10, ETV7 (Homo sapiens, UniProt Q9Y603 1-341); details: protein: recombinant; tags: N-terminal GST; dsDNA, one strand shown
# T10 sequence: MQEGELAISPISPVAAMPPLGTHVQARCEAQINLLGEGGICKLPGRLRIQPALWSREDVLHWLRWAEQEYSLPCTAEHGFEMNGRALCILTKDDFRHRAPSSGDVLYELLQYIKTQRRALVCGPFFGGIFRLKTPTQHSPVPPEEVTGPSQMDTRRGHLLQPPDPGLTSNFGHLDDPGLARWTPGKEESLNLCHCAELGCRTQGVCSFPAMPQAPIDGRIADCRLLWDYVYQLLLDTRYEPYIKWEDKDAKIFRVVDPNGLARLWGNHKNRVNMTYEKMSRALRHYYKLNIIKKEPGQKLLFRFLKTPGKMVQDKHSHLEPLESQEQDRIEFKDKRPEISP
# In short: as §1
# ELF5 = molecular target: T11, ELF5 (Homo sapiens, UniProt Q9UKW6-2 1-255); details: protein: recombinant; tags: N-terminal GST; dsDNA, one strand shown
# T11 sequence: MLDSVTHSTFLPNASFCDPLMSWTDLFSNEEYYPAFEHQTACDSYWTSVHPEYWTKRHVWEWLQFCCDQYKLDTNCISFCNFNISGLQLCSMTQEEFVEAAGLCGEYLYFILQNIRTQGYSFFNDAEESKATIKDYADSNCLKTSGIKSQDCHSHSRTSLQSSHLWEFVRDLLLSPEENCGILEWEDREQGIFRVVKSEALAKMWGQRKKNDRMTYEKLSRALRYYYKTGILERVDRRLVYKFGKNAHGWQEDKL
# In short: as §1
# ETV3 = molecular target: T12, ETV3 (Homo sapiens, UniProt P41162-2 1-143); details: protein: recombinant; tags: N-terminal GST; dsDNA, one strand shown
# T12 sequence: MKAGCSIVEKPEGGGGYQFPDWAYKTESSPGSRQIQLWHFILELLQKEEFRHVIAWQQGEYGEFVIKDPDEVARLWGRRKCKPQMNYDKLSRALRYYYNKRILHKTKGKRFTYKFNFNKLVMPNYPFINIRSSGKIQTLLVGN
# In short: as §1
# ETV6 = ETV6 (Homo sapiens, UniProt P41212 1-452); details: protein: recombinant; tags: N-terminal GST; dsDNA, one strand shown
# In short: as §1
# ETV1, sequence (P50549 whole entry): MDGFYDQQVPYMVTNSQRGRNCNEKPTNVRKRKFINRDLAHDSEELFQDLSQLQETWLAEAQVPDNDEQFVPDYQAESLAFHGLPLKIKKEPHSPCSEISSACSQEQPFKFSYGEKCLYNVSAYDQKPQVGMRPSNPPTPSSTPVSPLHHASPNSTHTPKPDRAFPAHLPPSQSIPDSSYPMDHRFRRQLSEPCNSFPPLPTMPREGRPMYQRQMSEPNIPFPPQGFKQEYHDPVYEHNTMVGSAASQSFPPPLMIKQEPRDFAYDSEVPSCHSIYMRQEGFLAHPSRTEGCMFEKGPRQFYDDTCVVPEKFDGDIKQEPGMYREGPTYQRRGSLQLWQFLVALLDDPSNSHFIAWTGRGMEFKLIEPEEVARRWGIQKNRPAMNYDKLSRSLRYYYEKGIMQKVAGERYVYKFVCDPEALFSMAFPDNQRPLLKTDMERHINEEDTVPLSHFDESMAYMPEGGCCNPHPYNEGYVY
# ETV5, sequence (P41161 whole entry): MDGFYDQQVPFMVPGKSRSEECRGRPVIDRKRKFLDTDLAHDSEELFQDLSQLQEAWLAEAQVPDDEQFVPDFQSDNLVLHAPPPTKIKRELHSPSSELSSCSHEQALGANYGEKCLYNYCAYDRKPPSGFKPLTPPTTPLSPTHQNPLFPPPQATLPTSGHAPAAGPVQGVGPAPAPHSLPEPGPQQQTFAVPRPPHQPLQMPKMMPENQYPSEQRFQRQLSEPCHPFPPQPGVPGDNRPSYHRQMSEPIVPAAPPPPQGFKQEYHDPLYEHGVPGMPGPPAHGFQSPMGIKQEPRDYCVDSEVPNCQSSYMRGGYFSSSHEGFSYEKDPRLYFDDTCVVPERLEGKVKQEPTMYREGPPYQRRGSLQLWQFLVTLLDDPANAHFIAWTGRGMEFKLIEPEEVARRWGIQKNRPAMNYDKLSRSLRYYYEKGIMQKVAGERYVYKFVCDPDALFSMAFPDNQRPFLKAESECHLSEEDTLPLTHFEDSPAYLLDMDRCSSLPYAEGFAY
# HSF1, sequence (Q00613 whole entry): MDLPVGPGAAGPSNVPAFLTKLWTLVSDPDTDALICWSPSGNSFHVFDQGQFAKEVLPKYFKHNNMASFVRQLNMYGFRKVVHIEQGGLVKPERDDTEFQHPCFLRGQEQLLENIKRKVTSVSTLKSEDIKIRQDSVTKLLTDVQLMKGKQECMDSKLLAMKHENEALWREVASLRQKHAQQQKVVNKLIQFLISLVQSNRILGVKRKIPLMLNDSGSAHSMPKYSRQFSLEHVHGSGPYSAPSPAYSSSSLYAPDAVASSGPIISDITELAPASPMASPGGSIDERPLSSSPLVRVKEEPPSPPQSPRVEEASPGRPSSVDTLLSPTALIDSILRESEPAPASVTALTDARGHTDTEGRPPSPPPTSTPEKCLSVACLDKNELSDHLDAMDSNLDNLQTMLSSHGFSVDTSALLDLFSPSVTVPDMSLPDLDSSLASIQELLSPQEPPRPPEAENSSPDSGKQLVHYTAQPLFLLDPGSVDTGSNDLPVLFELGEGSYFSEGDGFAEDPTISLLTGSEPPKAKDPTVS
# ELF4, sequence (Q99607 whole entry): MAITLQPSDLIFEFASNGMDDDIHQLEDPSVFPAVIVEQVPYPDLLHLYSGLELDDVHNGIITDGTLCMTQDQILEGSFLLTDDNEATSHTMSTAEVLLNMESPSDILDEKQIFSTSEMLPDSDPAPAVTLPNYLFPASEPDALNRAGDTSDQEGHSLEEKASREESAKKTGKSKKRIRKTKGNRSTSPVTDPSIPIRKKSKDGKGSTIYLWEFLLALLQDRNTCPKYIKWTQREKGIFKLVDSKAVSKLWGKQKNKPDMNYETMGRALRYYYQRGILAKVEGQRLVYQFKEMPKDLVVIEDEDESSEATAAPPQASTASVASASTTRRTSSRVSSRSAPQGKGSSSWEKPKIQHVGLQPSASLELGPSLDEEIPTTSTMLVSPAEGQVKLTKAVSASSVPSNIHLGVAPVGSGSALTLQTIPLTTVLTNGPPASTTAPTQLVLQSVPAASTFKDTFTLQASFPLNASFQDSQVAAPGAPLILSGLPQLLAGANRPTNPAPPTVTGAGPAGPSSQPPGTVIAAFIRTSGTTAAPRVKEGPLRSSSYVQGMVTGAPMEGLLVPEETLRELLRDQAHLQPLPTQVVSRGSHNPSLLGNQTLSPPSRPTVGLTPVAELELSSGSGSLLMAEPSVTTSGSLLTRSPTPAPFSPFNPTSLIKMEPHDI
# CRX, sequence (O43186 whole entry): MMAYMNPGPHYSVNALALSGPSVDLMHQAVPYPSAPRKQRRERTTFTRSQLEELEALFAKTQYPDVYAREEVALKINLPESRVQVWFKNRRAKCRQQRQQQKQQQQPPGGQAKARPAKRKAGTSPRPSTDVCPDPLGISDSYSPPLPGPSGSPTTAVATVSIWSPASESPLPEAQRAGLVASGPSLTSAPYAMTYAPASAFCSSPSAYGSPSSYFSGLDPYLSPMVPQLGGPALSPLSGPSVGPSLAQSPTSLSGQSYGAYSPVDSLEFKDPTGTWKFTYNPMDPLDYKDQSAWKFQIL
# ETV6, sequence (P41212 whole entry): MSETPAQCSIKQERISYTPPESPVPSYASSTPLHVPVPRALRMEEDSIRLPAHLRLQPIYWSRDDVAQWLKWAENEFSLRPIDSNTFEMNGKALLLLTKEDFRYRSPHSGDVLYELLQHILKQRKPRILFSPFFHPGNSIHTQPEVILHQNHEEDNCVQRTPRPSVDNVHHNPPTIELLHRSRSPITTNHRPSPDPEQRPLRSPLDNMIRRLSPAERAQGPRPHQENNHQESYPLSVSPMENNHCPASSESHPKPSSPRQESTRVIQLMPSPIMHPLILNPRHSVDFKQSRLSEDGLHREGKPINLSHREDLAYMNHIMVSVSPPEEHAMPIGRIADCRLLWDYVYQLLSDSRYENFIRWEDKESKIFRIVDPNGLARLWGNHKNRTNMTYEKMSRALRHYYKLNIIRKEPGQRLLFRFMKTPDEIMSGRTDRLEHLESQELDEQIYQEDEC
sequence,measurement,setting,value
ATGTTA,binding signal,FEV,"1.13 fold enrichment (6-mer frequency, TF over GST control)"
same,binding signal,ETV5,"1.25 fold enrichment (6-mer frequency, TF over GST control)"
same,binding signal,HSF1,"1.12 fold enrichment (6-mer frequency, TF over GST control)"
same,binding signal,SPIC,"1.28 fold enrichment (6-mer frequency, TF over GST control)"
same,binding signal,ELF4,"1.33 fold enrichment (6-mer frequency, TF over GST control)"
same,binding signal,ELK4,"1.23 fold enrichment (6-mer frequency, TF over GST control)"
same,binding signal,ETV2,"1.24 fold enrichment (6-mer frequency, TF over GST control)"
same,binding signal,ELF3,"1.17 fold enrichment (6-mer frequency, TF over GST control)"
same,binding signal,CRX,"1.31 fold enrichment (6-mer frequency, TF over GST control)"
same,binding signal,ETV1,"1.3 fold enrichment (6-mer frequency, TF over GST control)"
same,binding signal,ERF,"1.21 fold enrichment (6-mer frequency, TF over GST control)"
same,binding signal,ETV3L,"1.2 fold enrichment (6-mer frequency, TF over GST control)"
same,binding signal,ETS2,"1.24 fold enrichment (6-mer frequency, TF over GST control)"
same,binding signal,SPDEF,"1.26 fold enrichment (6-mer frequency, TF over GST control)"
same,binding signal,ETV7,"1.23 fold enrichment (6-mer frequency, TF over GST control)"
same,binding signal,ELF5,"1.21 fold enrichment (6-mer frequency, TF over GST control)"
same,binding signal,ETV3,"1.23 fold enrichment (6-mer frequency, TF over GST control)"
same,binding signal,ETV6,"1.28 fold enrichment (6-mer frequency, TF over GST control)"
